Measurements reported in ChEMBL document CHEMBL2218924, “A broad activity screen in support of a chemogenomic map for kinase signalling research and drug discovery” (Biochem J, 2013).

Columns and labels:
[1] = target: Tyrosine-protein kinase SYK (Homo sapiens) (UniProt P43405); conditions: at 10 µM
[2] = target: T1, Mitogen-activated protein kinase kinase kinase 7 (Homo sapiens) (UniProt O43318); conditions: at 1 µM
T1 sequence (whole entry): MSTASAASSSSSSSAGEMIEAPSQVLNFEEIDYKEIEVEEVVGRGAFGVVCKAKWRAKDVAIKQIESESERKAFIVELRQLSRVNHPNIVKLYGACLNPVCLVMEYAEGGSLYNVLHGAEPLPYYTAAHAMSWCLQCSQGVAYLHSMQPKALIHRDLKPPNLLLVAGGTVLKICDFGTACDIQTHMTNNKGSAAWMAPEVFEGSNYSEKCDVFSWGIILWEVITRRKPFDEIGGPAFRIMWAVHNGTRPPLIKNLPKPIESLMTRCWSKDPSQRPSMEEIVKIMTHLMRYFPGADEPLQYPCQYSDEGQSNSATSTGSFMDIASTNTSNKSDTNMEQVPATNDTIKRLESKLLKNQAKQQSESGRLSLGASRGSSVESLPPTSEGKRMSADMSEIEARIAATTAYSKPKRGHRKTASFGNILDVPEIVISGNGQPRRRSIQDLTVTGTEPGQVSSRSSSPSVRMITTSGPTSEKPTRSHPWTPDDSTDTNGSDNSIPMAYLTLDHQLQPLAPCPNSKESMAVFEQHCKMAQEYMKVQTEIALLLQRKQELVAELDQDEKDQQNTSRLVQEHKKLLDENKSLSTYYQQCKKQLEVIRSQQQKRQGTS

[3] = target: T1, Mitogen-activated protein kinase kinase kinase 7 (Homo sapiens); conditions: at 10 µM
[4] = target: T2, Serine/threonine-protein kinase TBK1 (Homo sapiens) (UniProt Q9UHD2); conditions: at 1 µM
T2 sequence (whole entry): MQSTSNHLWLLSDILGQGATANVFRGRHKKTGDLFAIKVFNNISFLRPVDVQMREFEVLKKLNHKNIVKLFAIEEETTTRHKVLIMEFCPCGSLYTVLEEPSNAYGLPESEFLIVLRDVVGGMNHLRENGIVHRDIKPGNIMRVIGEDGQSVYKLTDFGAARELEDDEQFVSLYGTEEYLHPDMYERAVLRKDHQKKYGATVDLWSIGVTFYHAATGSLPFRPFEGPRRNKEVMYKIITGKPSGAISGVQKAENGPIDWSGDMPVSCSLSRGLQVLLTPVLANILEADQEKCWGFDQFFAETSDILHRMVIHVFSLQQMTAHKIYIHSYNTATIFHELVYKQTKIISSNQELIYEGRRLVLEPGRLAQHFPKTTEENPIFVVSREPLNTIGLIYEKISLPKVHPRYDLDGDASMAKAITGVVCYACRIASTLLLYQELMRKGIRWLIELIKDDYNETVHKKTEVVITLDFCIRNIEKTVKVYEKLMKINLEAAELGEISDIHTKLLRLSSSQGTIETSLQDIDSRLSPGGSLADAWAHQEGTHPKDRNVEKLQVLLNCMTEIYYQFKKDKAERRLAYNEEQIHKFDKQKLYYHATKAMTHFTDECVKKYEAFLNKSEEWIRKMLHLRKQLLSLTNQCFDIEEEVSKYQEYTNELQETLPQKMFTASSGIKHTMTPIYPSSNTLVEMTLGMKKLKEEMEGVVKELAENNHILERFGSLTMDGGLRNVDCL

[5] = target: T2, Serine/threonine-protein kinase TBK1 (Homo sapiens); conditions: at 10 µM
[6] = target: T3, TGF-beta receptor type-1 (Homo sapiens) (UniProt P36897); conditions: at 1 µM
T3 sequence (whole entry): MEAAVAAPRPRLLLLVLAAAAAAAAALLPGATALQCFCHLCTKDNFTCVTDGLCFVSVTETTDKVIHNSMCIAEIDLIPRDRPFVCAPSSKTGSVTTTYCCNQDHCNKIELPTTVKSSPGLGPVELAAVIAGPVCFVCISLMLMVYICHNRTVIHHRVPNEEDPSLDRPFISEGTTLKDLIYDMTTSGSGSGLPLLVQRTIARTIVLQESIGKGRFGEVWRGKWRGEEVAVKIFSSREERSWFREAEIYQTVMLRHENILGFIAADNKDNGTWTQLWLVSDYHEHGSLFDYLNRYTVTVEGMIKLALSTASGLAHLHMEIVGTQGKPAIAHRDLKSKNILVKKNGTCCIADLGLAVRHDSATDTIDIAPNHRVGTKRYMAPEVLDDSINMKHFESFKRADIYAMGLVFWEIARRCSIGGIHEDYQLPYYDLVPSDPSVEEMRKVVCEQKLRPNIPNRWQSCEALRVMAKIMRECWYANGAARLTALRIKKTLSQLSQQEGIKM

[7] = target: T4, Serine/threonine-protein kinase TAO2 (Homo sapiens) (UniProt Q9UL54); conditions: at 10 µM
T4 sequence (whole entry): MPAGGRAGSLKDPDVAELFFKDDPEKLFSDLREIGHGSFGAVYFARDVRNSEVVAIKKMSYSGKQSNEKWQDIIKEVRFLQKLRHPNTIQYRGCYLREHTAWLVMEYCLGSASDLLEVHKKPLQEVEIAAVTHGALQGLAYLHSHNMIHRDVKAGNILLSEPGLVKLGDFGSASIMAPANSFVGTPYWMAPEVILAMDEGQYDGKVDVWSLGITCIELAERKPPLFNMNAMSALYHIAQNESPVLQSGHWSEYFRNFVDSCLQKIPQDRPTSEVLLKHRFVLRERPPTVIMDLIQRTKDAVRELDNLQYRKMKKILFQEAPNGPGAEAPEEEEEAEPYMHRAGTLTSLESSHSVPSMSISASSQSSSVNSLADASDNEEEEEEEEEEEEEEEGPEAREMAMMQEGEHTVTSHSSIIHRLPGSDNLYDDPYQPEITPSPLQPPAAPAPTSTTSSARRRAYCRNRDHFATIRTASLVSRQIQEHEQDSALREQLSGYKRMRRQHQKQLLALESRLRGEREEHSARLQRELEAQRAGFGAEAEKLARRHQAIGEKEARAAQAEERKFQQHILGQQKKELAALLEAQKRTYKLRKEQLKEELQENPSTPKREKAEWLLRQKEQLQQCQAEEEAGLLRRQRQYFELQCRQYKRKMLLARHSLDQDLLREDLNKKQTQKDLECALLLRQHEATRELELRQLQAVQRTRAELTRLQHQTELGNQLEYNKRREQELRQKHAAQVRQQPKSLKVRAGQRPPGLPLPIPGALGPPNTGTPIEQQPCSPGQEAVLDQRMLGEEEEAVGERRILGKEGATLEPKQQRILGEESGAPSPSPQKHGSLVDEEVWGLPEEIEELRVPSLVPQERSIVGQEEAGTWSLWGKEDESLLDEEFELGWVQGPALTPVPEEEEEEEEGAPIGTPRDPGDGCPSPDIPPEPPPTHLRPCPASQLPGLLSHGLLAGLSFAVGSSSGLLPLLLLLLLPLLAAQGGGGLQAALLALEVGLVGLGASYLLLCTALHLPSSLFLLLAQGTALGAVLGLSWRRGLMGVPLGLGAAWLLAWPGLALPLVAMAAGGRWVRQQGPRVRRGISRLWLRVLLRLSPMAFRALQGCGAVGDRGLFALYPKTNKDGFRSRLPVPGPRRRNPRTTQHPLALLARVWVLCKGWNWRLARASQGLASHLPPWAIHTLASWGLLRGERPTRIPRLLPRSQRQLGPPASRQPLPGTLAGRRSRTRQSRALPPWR

[8] = target: T5, Serine/threonine-protein kinase TAO3 (Homo sapiens) (UniProt Q9H2K8); conditions: at 1 µM
T5 sequence (whole entry): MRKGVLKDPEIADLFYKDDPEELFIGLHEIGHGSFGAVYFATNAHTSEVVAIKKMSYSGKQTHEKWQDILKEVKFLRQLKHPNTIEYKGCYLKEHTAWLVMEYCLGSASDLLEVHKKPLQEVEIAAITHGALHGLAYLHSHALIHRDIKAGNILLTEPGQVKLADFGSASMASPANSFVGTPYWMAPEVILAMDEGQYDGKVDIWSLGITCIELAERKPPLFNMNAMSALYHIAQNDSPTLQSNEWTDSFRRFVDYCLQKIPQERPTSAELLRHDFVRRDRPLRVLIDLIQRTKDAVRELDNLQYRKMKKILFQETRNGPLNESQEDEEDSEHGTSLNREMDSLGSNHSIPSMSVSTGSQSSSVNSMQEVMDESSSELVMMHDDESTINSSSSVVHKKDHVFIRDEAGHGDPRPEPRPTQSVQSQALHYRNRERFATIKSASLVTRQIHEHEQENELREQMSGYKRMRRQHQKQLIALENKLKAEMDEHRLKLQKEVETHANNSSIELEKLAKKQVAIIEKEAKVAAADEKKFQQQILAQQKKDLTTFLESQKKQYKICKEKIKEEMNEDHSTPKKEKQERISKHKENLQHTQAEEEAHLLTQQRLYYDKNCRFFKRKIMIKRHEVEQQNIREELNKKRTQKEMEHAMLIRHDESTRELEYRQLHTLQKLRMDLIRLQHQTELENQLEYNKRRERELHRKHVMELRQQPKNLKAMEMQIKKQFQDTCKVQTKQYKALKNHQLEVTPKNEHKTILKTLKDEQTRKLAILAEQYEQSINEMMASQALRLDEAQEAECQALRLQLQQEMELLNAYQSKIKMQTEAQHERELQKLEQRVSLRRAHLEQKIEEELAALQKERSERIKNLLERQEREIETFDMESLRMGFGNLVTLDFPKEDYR

[9] = target: T5, Serine/threonine-protein kinase TAO3 (Homo sapiens); conditions: at 10 µM
[10] = target: T3, TGF-beta receptor type-1 (Homo sapiens); conditions: at 10 µM
[11] = target: T6, Serine/threonine-protein kinase TAO1 (Homo sapiens) (UniProt Q7L7X3); conditions: at 1 µM
T6 sequence (whole entry): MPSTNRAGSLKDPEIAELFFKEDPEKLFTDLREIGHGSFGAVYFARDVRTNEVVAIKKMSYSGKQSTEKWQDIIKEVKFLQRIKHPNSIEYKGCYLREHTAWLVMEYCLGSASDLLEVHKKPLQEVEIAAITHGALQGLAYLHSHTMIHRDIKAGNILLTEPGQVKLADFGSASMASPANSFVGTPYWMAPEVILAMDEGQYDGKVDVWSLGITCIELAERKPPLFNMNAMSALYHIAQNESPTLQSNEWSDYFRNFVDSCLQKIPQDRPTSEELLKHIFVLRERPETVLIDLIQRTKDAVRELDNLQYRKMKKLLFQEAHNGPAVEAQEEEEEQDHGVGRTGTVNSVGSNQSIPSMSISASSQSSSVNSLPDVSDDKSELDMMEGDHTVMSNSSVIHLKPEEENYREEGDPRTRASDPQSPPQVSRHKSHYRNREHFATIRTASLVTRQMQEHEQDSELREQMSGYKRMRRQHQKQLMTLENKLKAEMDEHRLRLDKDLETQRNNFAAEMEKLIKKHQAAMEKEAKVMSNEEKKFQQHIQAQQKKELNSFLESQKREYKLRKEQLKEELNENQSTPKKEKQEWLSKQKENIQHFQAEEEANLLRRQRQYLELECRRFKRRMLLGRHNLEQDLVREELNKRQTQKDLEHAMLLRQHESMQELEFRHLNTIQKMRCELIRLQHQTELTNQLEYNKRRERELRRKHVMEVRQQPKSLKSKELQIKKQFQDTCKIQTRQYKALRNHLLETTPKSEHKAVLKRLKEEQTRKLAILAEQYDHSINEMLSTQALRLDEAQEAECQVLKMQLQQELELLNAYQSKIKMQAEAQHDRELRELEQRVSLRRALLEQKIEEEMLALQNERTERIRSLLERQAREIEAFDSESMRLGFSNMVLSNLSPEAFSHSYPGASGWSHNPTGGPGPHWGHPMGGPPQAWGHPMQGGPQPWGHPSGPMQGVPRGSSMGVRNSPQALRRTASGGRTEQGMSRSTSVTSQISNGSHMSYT

[12] = target: T6, Serine/threonine-protein kinase TAO1 (Homo sapiens); conditions: at 10 µM
[13] = target: T4, Serine/threonine-protein kinase TAO2 (Homo sapiens); conditions: at 1 µM
[14] = target: Insulin-like growth factor 1 receptor (Homo sapiens) (UniProt P08069); conditions: at 1 µM
Chain of Insulin-like growth factor 1 receptor (Homo sapiens) (P08069 31-736 limits assumed): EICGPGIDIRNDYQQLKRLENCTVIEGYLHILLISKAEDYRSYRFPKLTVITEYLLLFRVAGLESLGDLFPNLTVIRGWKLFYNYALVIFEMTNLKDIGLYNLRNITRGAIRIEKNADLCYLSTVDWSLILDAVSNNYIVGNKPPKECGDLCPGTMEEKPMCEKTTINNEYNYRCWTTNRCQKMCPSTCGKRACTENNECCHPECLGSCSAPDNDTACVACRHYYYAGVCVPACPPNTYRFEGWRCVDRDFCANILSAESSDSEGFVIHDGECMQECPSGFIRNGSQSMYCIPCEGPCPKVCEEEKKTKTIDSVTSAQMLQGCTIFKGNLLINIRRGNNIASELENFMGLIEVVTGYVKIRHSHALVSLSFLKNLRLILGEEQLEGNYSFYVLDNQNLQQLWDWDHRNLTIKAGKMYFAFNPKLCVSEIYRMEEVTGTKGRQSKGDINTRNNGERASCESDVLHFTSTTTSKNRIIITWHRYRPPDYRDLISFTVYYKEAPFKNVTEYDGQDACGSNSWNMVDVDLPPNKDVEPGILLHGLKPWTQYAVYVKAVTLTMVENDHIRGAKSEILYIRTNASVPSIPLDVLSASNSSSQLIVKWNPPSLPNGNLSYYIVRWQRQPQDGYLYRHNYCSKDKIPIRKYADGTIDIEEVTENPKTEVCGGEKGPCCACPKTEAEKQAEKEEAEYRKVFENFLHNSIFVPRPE
Chain of Insulin-like growth factor 1 receptor (Homo sapiens) (P08069 741-1367 limits assumed): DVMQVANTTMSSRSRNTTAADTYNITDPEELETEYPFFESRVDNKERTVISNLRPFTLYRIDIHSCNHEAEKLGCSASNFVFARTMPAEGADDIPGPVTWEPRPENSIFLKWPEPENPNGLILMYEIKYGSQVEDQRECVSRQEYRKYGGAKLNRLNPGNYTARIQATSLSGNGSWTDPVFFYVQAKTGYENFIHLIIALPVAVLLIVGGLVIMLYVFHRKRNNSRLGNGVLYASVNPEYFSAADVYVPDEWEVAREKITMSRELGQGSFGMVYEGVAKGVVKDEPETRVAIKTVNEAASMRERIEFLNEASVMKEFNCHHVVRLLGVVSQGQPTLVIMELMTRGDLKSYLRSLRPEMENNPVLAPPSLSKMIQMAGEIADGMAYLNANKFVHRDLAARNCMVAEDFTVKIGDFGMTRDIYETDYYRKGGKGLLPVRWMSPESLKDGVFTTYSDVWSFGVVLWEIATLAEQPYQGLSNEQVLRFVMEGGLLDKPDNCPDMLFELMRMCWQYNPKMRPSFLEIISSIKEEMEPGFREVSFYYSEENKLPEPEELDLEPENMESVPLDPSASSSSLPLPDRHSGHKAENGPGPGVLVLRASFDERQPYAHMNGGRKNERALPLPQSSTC

[15] = target: Insulin-like growth factor 1 receptor (Homo sapiens) (UniProt P08069); conditions: at 10 µM
[16] = target: Insulin receptor (Homo sapiens) (UniProt P06213); conditions: at 1 µM
Chain of Insulin receptor (Homo sapiens) (P06213 28-758 limits assumed): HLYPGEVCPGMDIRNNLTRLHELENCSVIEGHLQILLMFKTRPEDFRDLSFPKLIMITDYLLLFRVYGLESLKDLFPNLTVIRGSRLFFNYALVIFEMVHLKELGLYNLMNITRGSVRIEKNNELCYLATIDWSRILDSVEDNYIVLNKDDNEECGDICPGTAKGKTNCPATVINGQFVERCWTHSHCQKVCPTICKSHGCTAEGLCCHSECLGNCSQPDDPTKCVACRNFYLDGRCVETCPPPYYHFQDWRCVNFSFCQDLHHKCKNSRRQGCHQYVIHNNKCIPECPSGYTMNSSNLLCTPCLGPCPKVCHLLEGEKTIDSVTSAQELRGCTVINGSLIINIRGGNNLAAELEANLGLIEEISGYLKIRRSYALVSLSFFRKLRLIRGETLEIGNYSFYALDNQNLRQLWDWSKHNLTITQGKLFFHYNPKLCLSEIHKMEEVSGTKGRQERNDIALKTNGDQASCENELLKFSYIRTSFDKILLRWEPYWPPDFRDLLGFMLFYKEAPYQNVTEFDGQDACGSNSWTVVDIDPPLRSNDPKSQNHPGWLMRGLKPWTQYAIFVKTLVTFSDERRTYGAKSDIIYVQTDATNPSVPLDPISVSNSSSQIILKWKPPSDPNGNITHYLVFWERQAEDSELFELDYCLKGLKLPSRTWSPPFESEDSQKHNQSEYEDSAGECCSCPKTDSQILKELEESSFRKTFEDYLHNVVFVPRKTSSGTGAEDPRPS
Chain of Insulin receptor (Homo sapiens) (P06213 763-1382 limits assumed): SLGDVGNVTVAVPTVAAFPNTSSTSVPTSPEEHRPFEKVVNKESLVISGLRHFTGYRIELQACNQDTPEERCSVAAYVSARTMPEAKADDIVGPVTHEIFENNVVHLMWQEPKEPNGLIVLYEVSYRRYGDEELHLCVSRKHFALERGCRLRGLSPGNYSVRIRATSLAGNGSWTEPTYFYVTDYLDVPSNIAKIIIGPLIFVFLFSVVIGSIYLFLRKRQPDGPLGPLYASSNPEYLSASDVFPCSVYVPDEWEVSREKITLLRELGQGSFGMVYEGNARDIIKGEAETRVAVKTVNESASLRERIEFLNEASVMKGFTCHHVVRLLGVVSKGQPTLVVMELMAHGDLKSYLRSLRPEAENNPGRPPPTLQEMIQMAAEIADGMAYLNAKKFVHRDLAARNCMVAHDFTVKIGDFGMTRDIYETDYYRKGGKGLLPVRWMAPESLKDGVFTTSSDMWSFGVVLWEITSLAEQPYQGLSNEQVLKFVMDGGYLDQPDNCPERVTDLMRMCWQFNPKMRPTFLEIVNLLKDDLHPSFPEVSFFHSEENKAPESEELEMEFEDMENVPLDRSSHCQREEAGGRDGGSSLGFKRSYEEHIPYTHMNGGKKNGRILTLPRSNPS

[17] = target: T7, Inhibitor of nuclear factor kappa-B kinase subunit alpha (Homo sapiens) (UniProt O15111); conditions: at 1 µM
T7 sequence (whole entry): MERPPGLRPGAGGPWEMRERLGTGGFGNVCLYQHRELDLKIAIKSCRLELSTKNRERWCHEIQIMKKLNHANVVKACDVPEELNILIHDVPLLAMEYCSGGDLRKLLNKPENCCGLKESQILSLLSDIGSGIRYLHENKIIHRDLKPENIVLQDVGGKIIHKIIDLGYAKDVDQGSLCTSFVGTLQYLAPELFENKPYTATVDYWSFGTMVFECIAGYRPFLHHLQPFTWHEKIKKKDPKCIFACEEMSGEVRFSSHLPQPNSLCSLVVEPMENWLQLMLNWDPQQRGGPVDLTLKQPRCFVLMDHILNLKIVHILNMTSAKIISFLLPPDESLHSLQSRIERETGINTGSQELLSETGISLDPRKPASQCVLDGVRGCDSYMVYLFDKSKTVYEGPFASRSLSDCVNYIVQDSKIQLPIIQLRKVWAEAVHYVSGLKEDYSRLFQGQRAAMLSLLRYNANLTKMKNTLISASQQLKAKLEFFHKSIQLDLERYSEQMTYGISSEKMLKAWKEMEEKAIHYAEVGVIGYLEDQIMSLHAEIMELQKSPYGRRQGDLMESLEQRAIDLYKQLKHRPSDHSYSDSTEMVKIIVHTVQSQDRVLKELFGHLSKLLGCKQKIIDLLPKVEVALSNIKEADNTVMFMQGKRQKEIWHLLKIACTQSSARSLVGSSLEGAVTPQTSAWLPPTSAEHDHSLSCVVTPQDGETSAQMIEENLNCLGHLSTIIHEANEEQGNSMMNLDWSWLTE

[18] = target: T7, Inhibitor of nuclear factor kappa-B kinase subunit alpha (Homo sapiens); conditions: at 10 µM

Compound	residual activity [1] [%]	residual activity [2] [%]	residual activity [3] [%]	residual activity [4] [%]	residual activity [5] [%]	residual activity [6] [%]	residual activity [7] [%]	residual activity [8] [%]	residual activity [9] [%]	residual activity [10] [%]	residual activity [11] [%]	residual activity [12] [%]	residual activity [13] [%]	residual activity [14] [%]	residual activity [15] [%]	residual activity [16] [%]	residual activity [17] [%]	residual activity [18] [%]
O=C(Nc1nc2ccccc2n1CCN1CCOCC1)c1cccc([N+](=O)[O-])c1	84	78	74	73	60	76												
COc1ccc(Cl)cc1NC(=O)Nc1cc(C)nc2ccccc12	88	98	95	78	69	86	85	95	83	94								
COc1cc2nccc(Oc3ccc(NC(=S)NC(=O)c4ccccc4C)cc3)c2cc1OC	65	87	87	57	48	78	75	78	67	77	91	71	89	87	73	92		
COc1ccc2c(c1)c(C1=C(c3c[nH]c4ccccc34)C(=O)NC1=O)cn2CCCN(C)C	69	82	53	59	24	69	28	82	37	49		33		101	82	100	80	64
